According to PubChem BioAssay (NCATS):
Inconclusive results are not listed. Calls of active or inactive are those of the source. Calls follow the shape of the dose curve; as a rule, active = well fitted inhibition curve with a large enough effect; inconclusive = small, poorly fitted or top-dose-only effect; inactive = flat fitted curve, though single readings scatter.

Columns and labels:
[1] = qHTS profiling for inhibitors of Plasmodium falciparum proliferation (AID 504749);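 also: 0% = DMSO vehicle and full inhibition = artemisinin control; nearly all actives have a fitted effect of over 60% in size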; details: P. falciparum in erythrocytes, SYBR Green DNA, 72 h, at 28.7 µM (top of the series)
In short: (§1)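 Each compound contacts P. falciparum-infected red blood cells for 72 h at 37 C; lysis buffer (Tris, EDTA, saponin, Triton X, SYBR Green I) is added and fluorescence measured next morning; values normalized to controls.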

3D7 = assay: as above; details: P. falciparum in erythrocytes, SYBR Green DNA, 72 h; series mostly up to 28.7 µM
In short: as §1

7G8 = assay: as above; details: P. falciparum in erythrocytes, SYBR Green DNA, 72 h; series mostly up to 28.7 µM
In short: as §1

AA1029 = assay: as above; details: P. falciparum in erythrocytes, SYBR Green DNA, 72 h; series mostly up to 28.7 µM
In short: as §1

AS120 = assay: as above; details: P. falciparum in erythrocytes, SYBR Green DNA, 72 h; series mostly up to 28.7 µM
In short: as §1

ATS189 = assay: as above; details: P. falciparum in erythrocytes, SYBR Green DNA, 72 h; series mostly up to 28.7 µM
In short: as §1

ATS95 = assay: as above; details: P. falciparum in erythrocytes, SYBR Green DNA, 72 h; series mostly up to 28.7 µM
In short: as §1

C2A = assay: as above; details: P. falciparum in erythrocytes, SYBR Green DNA, 72 h; series mostly up to 28.7 µM
In short: as §1

CP185 = assay: as above; details: P. falciparum in erythrocytes, SYBR Green DNA, 72 h; series mostly up to 28.7 µM
In short: as §1

CP191 = assay: as above; details: P. falciparum in erythrocytes, SYBR Green DNA, 72 h; series mostly up to 28.7 µM
In short: as §1

CP192 = assay: as above; details: P. falciparum in erythrocytes, SYBR Green DNA, 72 h; series mostly up to 28.7 µM
In short: as §1

CP194 = assay: as above; details: P. falciparum in erythrocytes, SYBR Green DNA, 72 h; series mostly up to 28.7 µM
In short: as §1

CP201 = assay: as above; details: P. falciparum in erythrocytes, SYBR Green DNA, 72 h; series mostly up to 28.7 µM
In short: as §1

CP203 = assay: as above; details: P. falciparum in erythrocytes, SYBR Green DNA, 72 h; series mostly up to 28.7 µM
In short: as §1

CP211 = assay: as above; details: P. falciparum in erythrocytes, SYBR Green DNA, 72 h; series mostly up to 28.7 µM
In short: as §1

CP215 = assay: as above; details: P. falciparum in erythrocytes, SYBR Green DNA, 72 h; series mostly up to 28.7 µM
In short: as §1

CP217 = assay: as above; details: P. falciparum in erythrocytes, SYBR Green DNA, 72 h; series mostly up to 28.7 µM
In short: as §1

CP237 = assay: as above; details: P. falciparum in erythrocytes, SYBR Green DNA, 72 h; series mostly up to 28.7 µM
In short: as §1

CP238 = assay: as above; details: P. falciparum in erythrocytes, SYBR Green DNA, 72 h; series mostly up to 28.7 µM
In short: as §1

CP247 = assay: as above; details: P. falciparum in erythrocytes, SYBR Green DNA, 72 h; series mostly up to 28.7 µM
In short: as §1

COc1cc2c(cc1OC)[C@@H](Cc1cc(OC)c(OC)c(OC)c1)[N+](C)(CCCOC(=O)CC/C=C/CCC(=O)OCCC[N+]1(C)CCc3cc(OC)c(OC)cc3[C@H]1Cc1cc(OC)c(OC)c(OC)c1)CC2 (stereo partly drawn)
inactive: activity, negative = inhibition ([1]; parasite line A) 0.013% | activity, negative = inhibition ([1]; parasite line B) -1.97% | Potency (3D7) | Potency (7G8) | Potency (AA1029) | Potency (AS120) | Potency (ATS189) | Potency (ATS95) | Potency (C2A) | Potency (CP185) | Potency (CP191) | Potency (CP192) | Potency (CP194) | Potency (CP201) | Potency (CP203) | Potency (CP211) | Potency (CP215) | Potency (CP217) | Potency (CP237) | Potency (CP238) | Potency (CP247)

CO
inactive: activity, negative = inhibition ([1]; parasite line A) 8.74% | activity, negative = inhibition ([1]; parasite line B) -8% | Potency (3D7) | Potency (7G8) | Potency (AA1029) | Potency (AS120) | Potency (ATS189) | Potency (ATS95) | Potency (C2A) | Potency (CP185) | Potency (CP191) | Potency (CP192) | Potency (CP194) | Potency (CP201) | Potency (CP203) | Potency (CP211) | Potency (CP215) | Potency (CP217) | Potency (CP237) | Potency (CP238) | Potency (CP247)

FC(F)OC(Cl)C(F)(F)F (stereo not drawn)
inactive: activity, negative = inhibition ([1]; parasite line A) 2.2% | activity, negative = inhibition ([1]; parasite line B) 13% | Potency (3D7) | Potency (7G8) | Potency (AA1029) | Potency (AS120) | Potency (ATS189) | Potency (ATS95) | Potency (C2A) | Potency (CP185) | Potency (CP191) | Potency (CP192) | Potency (CP194) | Potency (CP201) | Potency (CP203) | Potency (CP211) | Potency (CP215) | Potency (CP217) | Potency (CP237) | Potency (CP238) | Potency (CP247)
